Laboratory results as given in PubChem BioAssay (NCATS).
Results filed as inconclusive are left out. A call without a number means that no potency is given here. Activity calls are given as the source filed them. Calls come from the whole dose curve; as a rule, active = well fitted inhibition curve with a large enough effect; inconclusive = small, poorly fitted or top-dose-only effect; inactive = no such curve, though single readings can be large or run the other way.

biological target: Tumor susceptibility gene 101 protein (Homo sapiens) (UniProt Q99816); test: qHTS Assay for Iinhibitors of HIV-1 Budding by Blocking the Interaction of PTAP/TSG101: Hit Validation (AID 651600); details: PTAP peptide/TSG101 UEV interaction, biochemical assay; series mostly up to 57.5 µM; note: nearly all actives have a fitted effect of over 70% in size
Method in brief: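 FITC-PTAP peptide (50 nM final) binding to Tsg101 binding domain (10 uM final) was measured by polarization after 20 min at r.t. with compounds, in 10 mM HEPES pH 7.5 buffer with 0.15 M NaCl and 0.01% Tween 20.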
Potency is the fitted concentration of half-maximal effect.

Chain of Tumor susceptibility gene 101 protein (Homo sapiens) (Q99816 whole entry, looked up, the tested form may be a part): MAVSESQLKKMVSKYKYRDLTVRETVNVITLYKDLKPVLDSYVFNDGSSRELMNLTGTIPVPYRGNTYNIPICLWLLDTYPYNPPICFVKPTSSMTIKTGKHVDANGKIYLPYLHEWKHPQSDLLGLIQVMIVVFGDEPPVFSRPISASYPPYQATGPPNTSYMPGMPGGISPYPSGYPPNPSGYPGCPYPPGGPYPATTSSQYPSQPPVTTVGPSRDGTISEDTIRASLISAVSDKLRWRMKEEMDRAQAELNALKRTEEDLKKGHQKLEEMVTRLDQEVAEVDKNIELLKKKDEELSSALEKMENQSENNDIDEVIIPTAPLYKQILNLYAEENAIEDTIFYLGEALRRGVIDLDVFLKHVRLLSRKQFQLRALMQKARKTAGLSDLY

SMILES	Potency
CCN(CC)c1ccc2cc(S(=O)(=O)c3ccc(Cl)cc3)c(=O)oc2c1	18.3 µM (active)
COc1ccc2c3c(cccc13)C(=O)CC2	18.3 µM (active)
COc1cccc2c1C(=O)c1c(O)c3c(c(O)c1C2=O)CC(O)(C(C)=O)CC3OC1CC(N(C)C)C(O)C(C)O1 (stereo unspecified)	9.19 µM (active)
O=c1c(/C=C(\O)c2ccc(F)cc2)nc2ccccc2n1-c1ccccc1	inactive
CC1=Nc2ccccc2/C1=C\c1nc(-c2ccc(F)cc2)oc1O	29.1 µM (active)
CCCn1c(O)c(N=Nc2ccc3ccccc3n2)c2ccccc21	inactive
CCC1(c2ccccc2)NC(=O)N(CC(=O)Nc2ccc(OC)nc2)C1=O (stereo unspecified)	18.3 µM (active)
COc1ccccc1NC(=O)/C(C#N)=C/c1cc([N+](=O)[O-])ccc1N1CCCC1	14.6 µM (active)
CCN(CC)c1ccc2cc(-c3nnc(-c4ccncc4)o3)c(=O)oc2c1	inactive
CCN1CCc2c(sc(NC(=O)CSc3ccccc3)c2-c2nc3ccccc3s2)C1	inactive
Oc1ccc2nnc3c(Br)cnn3c2c1	16.3 µM (active)
Cc1nc2ccccc2n2c(O)c(CC(=O)O)cc12	14.6 µM (active)
Cc1nc(Cl)c2c(n1)NC1=C(O2)C(=O)CCC1	18.3 µM (active)
O=C(NCc1ccc(F)cc1)c1cccc2c1C(=O)c1ccc(N3CCC(Cc4ccccc4)CC3)cc1S2(=O)=O	10.3 µM (active)
Nc1ccc2nc3c(=O)n(CCc4ccccc4)c(=O)[nH]c3nc2c1	3.26 µM (active)
Cc1cccc(N2C(=O)c3cccc4c(N)ccc(c34)C2=O)c1	2.31 µM (active)
CNc1ccc2c3c(cccc13)C(=O)N(C)C2=O	2.06 µM (active)
CCN(CC)c1ccc(/C=C(\C#N)C(=O)c2ccc(Br)cc2)cc1	inactive
Nc1ccc2c3c(cccc13)C(=O)N(c1ccccc1)C2=O	3.66 µM (active)
COc1ccccc1NC(=O)c1sc2nc(Cc3ccccc3)cc(C(F)(F)F)c2c1N	13 µM (active)
COc1cccc2c1C(=O)c1c(O)c3c(c(O)c1C2=O)CC(O)(C(=O)CO)CC3OC1CC(N(C)C)C(O)C(C)O1 (stereo unspecified)	4.61 µM (active)

biological target: Rap guanine nucleotide exchange factor 3 (Homo sapiens) (UniProt O95398); test: Confirmatory qHTS for antagonist of cAMP-regulated guanine nucleotide exchange factor 3 (EPAC1) (AID 1645880); details: EPAC1 Rap1B-BODIPY-GDP exchange, fluorescence; activity, negative = inhibition: at 115 µM (top of the series); note: nearly all actives have a fitted effect of over 55% in size
Method in brief: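 Nucleotide exchange uses 100 nM EPAC1, 250 nM RAP1B-BODIPY-GDP and 50 uM GDP, with compounds in a concentration-titration series. After 5 min at room temperature, fluorescence (480 nm ex/540 nm em) is read every 5 min for 30 min. Data are normalized to control ATA and DMSO.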

Chain of Rap guanine nucleotide exchange factor 3 (Homo sapiens) (O95398 whole entry, looked up): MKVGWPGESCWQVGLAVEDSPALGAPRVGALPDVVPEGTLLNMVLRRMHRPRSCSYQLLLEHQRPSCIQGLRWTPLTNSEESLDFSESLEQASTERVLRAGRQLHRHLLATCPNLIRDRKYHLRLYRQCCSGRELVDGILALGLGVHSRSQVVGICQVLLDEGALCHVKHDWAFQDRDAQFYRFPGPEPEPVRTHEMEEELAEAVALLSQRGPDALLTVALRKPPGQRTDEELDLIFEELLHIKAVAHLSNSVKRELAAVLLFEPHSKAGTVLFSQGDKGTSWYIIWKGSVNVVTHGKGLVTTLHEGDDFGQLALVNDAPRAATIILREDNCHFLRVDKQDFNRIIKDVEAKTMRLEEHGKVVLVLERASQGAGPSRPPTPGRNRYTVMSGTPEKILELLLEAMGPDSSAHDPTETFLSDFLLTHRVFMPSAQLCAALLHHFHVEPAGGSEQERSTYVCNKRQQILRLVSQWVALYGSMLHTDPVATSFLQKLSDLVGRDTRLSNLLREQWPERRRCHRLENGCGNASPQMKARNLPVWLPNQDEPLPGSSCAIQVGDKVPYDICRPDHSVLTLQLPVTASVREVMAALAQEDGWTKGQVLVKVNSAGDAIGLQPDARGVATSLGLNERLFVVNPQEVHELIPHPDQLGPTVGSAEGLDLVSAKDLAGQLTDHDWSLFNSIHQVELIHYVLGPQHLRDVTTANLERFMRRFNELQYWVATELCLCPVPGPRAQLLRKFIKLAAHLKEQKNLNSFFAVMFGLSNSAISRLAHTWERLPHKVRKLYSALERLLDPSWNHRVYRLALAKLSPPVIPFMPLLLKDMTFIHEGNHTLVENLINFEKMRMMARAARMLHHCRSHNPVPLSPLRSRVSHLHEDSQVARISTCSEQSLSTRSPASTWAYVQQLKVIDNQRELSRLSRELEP

SMILES	Potency
CCN(CC)c1ccc2cc(S(=O)(=O)c3ccc(Cl)cc3)c(=O)oc2c1	inactive
COc1ccc2c3c(cccc13)C(=O)CC2	inactive
COc1cccc2c1C(=O)c1c(O)c3c(c(O)c1C2=O)CC(O)(C(C)=O)CC3OC1CC(N(C)C)C(O)C(C)O1 (stereo unspecified)	inactive
O=C(NCCOc1ccc(F)cc1)c1ccccc1SCc1ccccc1	inactive
O=c1c(/C=C(\O)c2ccc(F)cc2)nc2ccccc2n1-c1ccccc1	inactive
CC1=Nc2ccccc2/C1=C\c1nc(-c2ccc(F)cc2)oc1O	inactive
CCCn1c(O)c(N=Nc2ccc3ccccc3n2)c2ccccc21	inactive
COCc1c(C(=O)N2CCc3ccccc32)oc2ccccc12	inactive
CC(C)(C)CNC(=O)c1cccc2c1C(=O)c1ccc(-c3cc4ccccc4o3)cc1S2(=O)=O	inactive
CCC1(c2ccccc2)NC(=O)N(CC(=O)Nc2ccc(OC)nc2)C1=O (stereo unspecified)	inactive
CC(C)CC(=NNC(=O)c1ccncc1)c1cc(Cl)ccc1O	inactive
COc1ccccc1NC(=O)/C(C#N)=C/c1cc([N+](=O)[O-])ccc1N1CCCC1	inactive
CCN(CC)c1ccc2cc(-c3nnc(-c4ccncc4)o3)c(=O)oc2c1	inactive
Cc1ccccc1C(=O)Nc1ccc(C(=O)OCc2cc(=O)n3c4c(sc3n2)CCCC4)cc1	inactive
COC(=O)CCc1nc2cc(Cl)ccc2n(Cc2ccccc2)c1=O	inactive
Cc1ccccc1C(=O)O/N=C(\c1ccccc1)c1ccccn1	inactive
Cc1ccc(NC(=O)CSc2nnc(-c3cc4occc4n3C)n2-c2ccccc2C)c(Cl)c1	inactive
O=C(C(=Cc1ccc(O)cc1)c1ccccc1)c1ccccc1	inactive
CCN1CCc2c(sc(NC(=O)CSc3ccccc3)c2-c2nc3ccccc3s2)C1	inactive
Oc1ccc2nnc3c(Br)cnn3c2c1	inactive

SMILES	Potency
Cc1nc2ccccc2n2c(O)c(CC(=O)O)cc12	inactive
COc1ccc2noc3c2c1C(=O)c1ccccc1-3	inactive
Cc1nc(Cl)c2c(n1)NC1=C(O2)C(=O)CCC1	inactive
Cc1ccc(OCc2nc3ccccc3n2CC(C)C)cc1	inactive
COCCn1c2nc(=O)n(-c3ccccc3)c(=O)c-2nc2ccccc21	inactive
O=C(NCc1ccc(F)cc1)c1cccc2c1C(=O)c1ccc(N3CCC(Cc4ccccc4)CC3)cc1S2(=O)=O	inactive
Nc1ccc2nc3c(=O)n(CCc4ccccc4)c(=O)[nH]c3nc2c1	inactive
Cc1cccc(N2C(=O)c3cccc4c(N)ccc(c34)C2=O)c1	inactive
CCN(CC)c1ccc2cc(C(=O)Nc3ccccn3)c(=O)oc2c1	inactive
COc1ccc(C(C#N)=Cc2ccccc2OC)cc1	inactive
CNc1ccc2c3c(cccc13)C(=O)N(C)C2=O	inactive
CCOC(=O)C1=C(C)NC(SC)=C(C#N)C1CC(C)C (stereo unspecified)	inactive
O=S1(=O)C=C(Oc2ccc3ccccc3c2)c2ccccc21	inactive
CCN(CC)c1ccc(/C=C(\C#N)C(=O)c2ccc(Br)cc2)cc1	inactive
Nc1ccc2c3c(cccc13)C(=O)N(c1ccccc1)C2=O	inactive
N#Cc1c(-c2cccs2)nc(SCC(=O)c2ccc(Br)cc2)[nH]c1=O	22.4 µM (active)
CCOc1cccc2sc(N3CCN(C(=O)C(C)(C)C)CC3)nc12	inactive
COc1ccccc1NC(=O)c1sc2nc(Cc3ccccc3)cc(C(F)(F)F)c2c1N	inactive
Cc1cc(/C=C2\SC(=S)N(C)C2=O)c(C)n1-c1ccccc1O	inactive
COc1cccc2c1C(=O)c1c(O)c3c(c(O)c1C2=O)CC(O)(C(=O)CO)CC3OC1CC(N(C)C)C(O)C(C)O1 (stereo unspecified)	inactive
